In PubChem BioAssay AID624388 (National Center for Advancing Translational Sciences (NCATS), 2012):
Active and inactive are the calls of the source. Calls come from the whole dose curve; as a rule, active = well fitted curve in the direction sought with a large enough effect; inactive = no such curve, though single readings can be large or run the other way.

Target: Pyruvate kinase PKLR (Homo sapiens) (UniProt P30613)
Assay: qHTS for Activators of Human Muscle Isoform 2 Pyruvate Kinase (PK): Extended Characterization using Reticulocyte PK Probe 2
Conditions: purified hPK-R, ATP production, Kinase-Glo luminescence; series mostly up to 58 µM
Text: Human pyruvate kinase reticulocyte (hPK-R) enzyme was supplied as a highly purified (>95% pure) preparation from Structural Genomics Consortium in Toronto (Ontario, Canada) and assayed for its ability to generate ATP from ADP using phosphoenolpyruvate (PEP) as a substrate. ATP generation was detected in a coupled reaction by luciferase-mediated luminescence, an ATP-dependent process. Pyruvate kinase substrates, PEP and ADP, were present in the assay at Km and approximately 10-fold below Km respectively. The enzyme was assayed at an intermediate level of activity to screen for both inhibitors and activators. NIH Chemical Genomics Center [NCGC] NIH Molecular Libraries Probe Centers Network [MLPCN] MLPCN Grant: MH085679 Assay Submitter (PI): Matthew G. Vander Heiden, Harvard Medical School
Three uL of substrate mix (at r.t.) in assay buffer (50 mM Imidazole pH7.2, 50 mM KCl, 7 mM MgCl2, 0.01% Tween 20, 0.05% BSA) was dispensed into white solid bottom 1,536 well microtiter plates so that the final concentrations of substrates in the assay were 0.1 mM ADP and 0.5 mM PEP. 23 nL of compound were delivered by a pin tool and 1 uL of enzyme mix (final concentration of 0.1 nM) in assay buffer (4 degree Celsius) was added. Plates were incubated at room temperature for 1 hour. Two uL of detection mix (Kinase-Glo, Promega; at 4 degree Celsius protected from light) was added and luminescence read by a ViewLux (Perkin Elmer) at 1 second exposure/plate. Data were normalized to the uninhibited (row 31). Additionally, a no enzyme and 5-fold enzyme control was dispensed in row 32, split equally between the two conditions.

Pyruvate kinase PKLR (Homo sapiens), sequence (P30613 whole entry, looked up, canonical isoform): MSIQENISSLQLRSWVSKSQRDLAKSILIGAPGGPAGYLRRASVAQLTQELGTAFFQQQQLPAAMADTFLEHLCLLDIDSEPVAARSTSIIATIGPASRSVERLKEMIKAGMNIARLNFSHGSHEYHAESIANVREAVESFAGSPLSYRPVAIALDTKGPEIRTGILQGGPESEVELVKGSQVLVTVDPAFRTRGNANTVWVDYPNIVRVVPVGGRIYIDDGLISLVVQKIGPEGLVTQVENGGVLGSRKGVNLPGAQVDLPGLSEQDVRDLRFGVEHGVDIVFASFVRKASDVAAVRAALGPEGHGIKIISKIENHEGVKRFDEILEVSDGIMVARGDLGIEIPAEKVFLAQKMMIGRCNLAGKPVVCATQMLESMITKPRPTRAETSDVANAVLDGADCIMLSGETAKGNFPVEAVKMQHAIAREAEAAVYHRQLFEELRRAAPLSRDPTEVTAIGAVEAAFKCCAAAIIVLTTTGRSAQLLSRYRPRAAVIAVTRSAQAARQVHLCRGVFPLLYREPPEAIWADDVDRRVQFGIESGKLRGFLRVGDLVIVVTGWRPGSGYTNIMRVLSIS

outcome, inactive:
O=S(=O)(c1ccc2c(c1)OCCO2)N1CCN(S(=O)(=O)c2c(F)cccc2F)CC1
COc1cccc(Cn2ncc3c4sc(S(C)=O)cc4n(C)c3c2=O)c1 (centres undefined)
Nc1cccc(S(=O)(=O)N2CCCN(S(=O)(=O)c3ccc4c(c3)OCCO4)CC2)c1
Cc1ccc(NS(=O)(=O)c2ccc3c(c2)CCC(=O)N3)cc1C
